The panel holds about 83,000 compounds, 20% with a hit somewhere; the sample as a whole holds those more often.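 The endpoint reported here, percent growth, reads 100 for growth as untreated, 0 for no net growth and -100 for all cells dead.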 Active and inactive are the calls of the source. The calls were made as follows: active = growth percent below 10; inactive = the rest.
Key:
Experiment in all cases: NCI-60 one-dose screen, 48 h (100 = growth as untreated, 0 = no growth, -100 = all killed)
Details in all cases: 10 µM unless noted
NCI-H226 lung = system: NCI-H226 lung
NCI-H322M lung = system: NCI-H322M lung
HOP-62 NSCLC = system: HOP-62 NSCLC
NCI-H460 lung = system: NCI-H460 lung
HOP-92 NSCLC = system: HOP-92 NSCLC
NCI-H522 lung = system: NCI-H522 lung
A549/ATCC NSCLC = system: A549/ATCC NSCLC
786-0 renal = system: 786-0 renal
COLO 205 colon = system: COLO 205 colon
DU-145 prostate = system: DU-145 prostate
K-562 leukemia = system: K-562 leukemia
MALME-3M melanoma = system: MALME-3M melanoma
MDA-MB-231 breast = system: MDA-MB-231 breast
RXF 393 renal = system: RXF 393 renal
SF-268 CNS = system: SF-268 CNS
SF-295 CNS = system: SF-295 CNS
SF-539 CNS = system: SF-539 CNS
UACC-257 melanoma = system: UACC-257 melanoma
M14 melanoma = system: M14 melanoma

Measured: growth

Cn1cc(-c2cc3nc(-c4c[nH]c5ccc(Cl)cc45)cc(N)n3n2)c2ccccc21
active: NCI-H226 lung -33.8% | NCI-H322M lung -82% | HOP-62 NSCLC -72.3% | NCI-H460 lung -5.5% | HOP-92 NSCLC -76.5% | NCI-H522 lung -76.5% | A549/ATCC NSCLC -75% | 786-0 renal -89% | COLO 205 colon -87.4% | DU-145 prostate -85.9% | K-562 leukemia 1.64% | MALME-3M melanoma -74.4% | MDA-MB-231 breast -56.2% | RXF 393 renal -80.1% | SF-268 CNS -44.9% | SF-295 CNS -82.9% | SF-539 CNS -87.9% | UACC-257 melanoma -84.8% | M14 melanoma -89.6%

Cc1ccc(-c2nc(C#N)c(S(=O)(=O)N3CCN(S(=O)(=O)c4ccccc4)CC3)o2)cc1
inactive: NCI-H226 lung 69.2% | NCI-H322M lung 77.9% | HOP-62 NSCLC 87.7% | NCI-H460 lung 32.6% | A549/ATCC NSCLC 57.9% | DU-145 prostate 28.8% | MDA-MB-231 breast 31.4% | SF-268 CNS 56.5% | SF-295 CNS 149% | UACC-257 melanoma 44.7%
active: HOP-92 NSCLC -20.4% | NCI-H522 lung -87.8% | 786-0 renal -87.1% | COLO 205 colon -62.1% | K-562 leukemia -28.1% | MALME-3M melanoma -77.4% | RXF 393 renal -89.2% | SF-539 CNS -43.4% | M14 melanoma -21.3%

CC12CC[C@@H]3[C@]4(C)COC(c5c(F)cccc5F)O[C@@H]4CC[C@@]3(C)[C@@H]1CC(C1=CCOC1=O)O2 (stereo partly specified)
inactive: NCI-H226 lung 63.6% | NCI-H322M lung 79.9% | HOP-62 NSCLC 56.2% | NCI-H460 lung 96.3% | NCI-H522 lung 55.4% | A549/ATCC NSCLC 70.3% | 786-0 renal 46.8% | COLO 205 colon 91.7% | DU-145 prostate 76.6% | K-562 leukemia 66.6% | MALME-3M melanoma 60.4% | MDA-MB-231 breast 36.5% | RXF 393 renal 83.8% | SF-268 CNS 70.3% | SF-295 CNS 69.1% | SF-539 CNS 33.8% | UACC-257 melanoma 64.6% | M14 melanoma 66.5%
active: HOP-92 NSCLC -3.83%

CN1CCN(c2ccc(C(=O)/C=C/c3cc(C(F)(F)F)cc(C(F)(F)F)c3)cc2)CC1
active: NCI-H226 lung -42.9% | NCI-H322M lung -81.7% | HOP-62 NSCLC -74.9% | NCI-H460 lung -40.8% | HOP-92 NSCLC -55.2% | NCI-H522 lung -69.6% | A549/ATCC NSCLC -87.8% | 786-0 renal -97.9% | COLO 205 colon -83.4% | DU-145 prostate -73.9% | MALME-3M melanoma -86.5% | MDA-MB-231 breast -89.9% | RXF 393 renal -86.7% | SF-268 CNS -51% | SF-295 CNS -86.4% | SF-539 CNS -97% | UACC-257 melanoma -88.9% | M14 melanoma -97.4%

CC1(C)CC[C@]2(C(=O)O)CC[C@]3(C)C(=CCC4[C@@]5(C)C[C@@H](O)[C@@H]6OC(c7ccc(F)cc7)OC[C@@]6(C)C5CC[C@]43C)C2C1 (stereo partly specified)
inactive: NCI-H226 lung 34.4% | NCI-H322M lung 29% | HOP-62 NSCLC 47.5% | NCI-H460 lung 15.7% | A549/ATCC NSCLC 17% | 786-0 renal 39.6% | DU-145 prostate 28.7% | K-562 leukemia 14.9% | MALME-3M melanoma 39% | MDA-MB-231 breast 50.6% | RXF 393 renal 42.8% | SF-268 CNS 41.3% | SF-295 CNS 32.7% | SF-539 CNS 50.8% | UACC-257 melanoma 42.3% | M14 melanoma 40.4%
active: HOP-92 NSCLC 1.62% | NCI-H522 lung 8.38% | COLO 205 colon -2.36%

S=C(Nc1ccc(OCc2nc3ccccc3[nH]2)cc1)NC1CCCCC1
inactive: NCI-H226 lung 105% | NCI-H322M lung 106% | HOP-62 NSCLC 95.1% | NCI-H460 lung 125% | HOP-92 NSCLC 109% | NCI-H522 lung 51.7% | A549/ATCC NSCLC 105% | 786-0 renal 93% | COLO 205 colon 110% | DU-145 prostate 98.4% | K-562 leukemia 108% | MALME-3M melanoma 67.6% | MDA-MB-231 breast 100% | RXF 393 renal 147% | SF-268 CNS 106% | SF-295 CNS 74.4% | SF-539 CNS 79.5% | UACC-257 melanoma 95.5% | M14 melanoma 105%

COc1ccc2oc(=O)c(C3(C)NC(=O)c4c(/C=C/C(=O)OC(C)(C)C)cccc4N3)cc2c1 (stereo unspecified)
inactive: NCI-H226 lung 44.7% | NCI-H322M lung 66.9% | HOP-62 NSCLC 61% | NCI-H460 lung 47.2% | HOP-92 NSCLC 32.9% | NCI-H522 lung 27.8% | A549/ATCC NSCLC 27.3% | 786-0 renal 66.7% | COLO 205 colon 44.9% | DU-145 prostate 69.5% | K-562 leukemia 25.5% | MALME-3M melanoma 40.5% | MDA-MB-231 breast 49.1% | RXF 393 renal 40.3% | SF-268 CNS 58.1% | SF-295 CNS 39.3% | SF-539 CNS 67.6% | UACC-257 melanoma 32.6% | M14 melanoma 48.7%

COC(OC)C1=C(C)OC(N)=C(C#N)C12C(=O)Nc1ccccc12 (stereo unspecified)
active: NCI-H522 lung 6.48%
inactive: NCI-H226 lung 90.2% | NCI-H322M lung 98.3% | HOP-62 NSCLC 111% | NCI-H460 lung 97.2% | HOP-92 NSCLC 118% | A549/ATCC NSCLC 114% | 786-0 renal 113% | COLO 205 colon 102% | DU-145 prostate 105% | K-562 leukemia 82% | MALME-3M melanoma 87.2% | MDA-MB-231 breast 102% | RXF 393 renal 109% | SF-268 CNS 104% | SF-295 CNS 138% | SF-539 CNS 100% | UACC-257 melanoma 100% | M14 melanoma 94.9%
